Bioassay records as filed in PubChem BioAssay.
A selection: hits, their analogues and other compounds. The true share with any hit is near 2.2%.
TrxR1 inh – blocks rat thioredoxin reductase 1. O89049. recombinant rTrxR1, NADPH fluorescence consumption, selenite substrate. Potency, µM (doses to about 114 µM), for the others: top-dose activity change, negative = inhibition, hits mostly inhibitors. 1% of 390,000 active. AID 588453; also: potency is read from the fitted curve at half-maximal effect; % is scaled to controls: 0 for no effect and ±100 for the full control effect; nearly all actives have a fitted effect of over 65% in size
Target sequence (O89049 whole entry, looked up): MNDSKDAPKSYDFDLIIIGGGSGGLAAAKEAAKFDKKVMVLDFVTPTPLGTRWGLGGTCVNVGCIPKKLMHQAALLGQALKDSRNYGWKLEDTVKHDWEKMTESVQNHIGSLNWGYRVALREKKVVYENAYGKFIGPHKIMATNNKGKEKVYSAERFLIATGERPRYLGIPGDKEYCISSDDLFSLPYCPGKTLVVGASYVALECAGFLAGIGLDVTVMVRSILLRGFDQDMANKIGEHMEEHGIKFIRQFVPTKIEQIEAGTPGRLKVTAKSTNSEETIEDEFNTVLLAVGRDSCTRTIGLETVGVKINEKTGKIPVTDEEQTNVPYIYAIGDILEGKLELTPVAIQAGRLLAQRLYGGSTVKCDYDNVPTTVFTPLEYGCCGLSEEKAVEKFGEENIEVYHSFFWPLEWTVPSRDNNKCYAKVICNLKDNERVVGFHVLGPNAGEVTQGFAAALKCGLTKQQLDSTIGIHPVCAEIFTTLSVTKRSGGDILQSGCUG
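Rat TrxR1 (90 nM in the dispensed reagent) was pre-reduced with 400 uM NADPH for 5 min at room temperature, then incubated with compound for 15 min. After 400 uM selenite was added, NADPH fluorescence (Ex 340/Em 450 nm) was followed for 8 min.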
IL2 activator – IL-2 activation; IL-2 activation reporter assay, cell-based qHTS; stimulated with anti-CD3/CD4/CD28 beads; in transgenic mouse T cells; activation, % (series mostly up to about 46 µM); 0.065% of 360,000 active; AID 652025; in the data active = activation above about 50%; inconclusive = mostly about 30% to 49%; also: 0% is about no effect
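Quantitative HTS in unstimulated transgenic mouse T cells, with memory T cells as non-tolerant control and PMA/ionomycin as tolerance-bypass control. Compound pretreatment lasted 60 minutes before 18 h bead stimulation; EGFP/DsRed fluorescence read.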
TrxR1 substrate – is turned over as a substrate by rat TrxR1 | O89049 | purified TrxR1 substrate turnover, NADPH consumption readout | Potency, µM (top dose mostly 114 µM), without a hit: top-dose activity change, negative = substrate turnover | 0.01% of 390,000 active; also: potency is read from the fitted curve at half-maximal effect; % is scaled to controls: 0 for no effect and ±100 for the full control effect; nearly all actives have a fitted effect of over 50% in size
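Rat TrxR1, dispensed at 90 nM, was prereduced with 400 uM NADPH (final) for 5 min at ~22 deg C, then incubated with compound 15 min before 400 uM selenite. A first-read NADPH fluorescence drop versus no-compound background flagged substrates.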
BRCA1 expr up – activators of BRCA1 expression; Potency, µM (series often up to 46.1 µM), for the others: at the highest dose activation, hits mostly activators; 1.1% of 380,000 active; MCF7-BRCA1-FFLuc reporter, luminescence, 48 h; response scale: scaled: vehicle 0%, 10 µM genistein 100%; also: potency is read from the fitted curve at half-maximal effect; nearly all actives have a fitted effect of over 80% in size
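MCF7-BRCA1-FFLuc, 2000 cells/well; 2 h attach, 37 °C/5% CO2; compound 48 h; luciferase substrate 15 min; luminescence end-point. Norm. to genistein 10 microM max activation and DMSO; concentration-response curves fitted.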
IDH1 R132H inh – blocks human mutant IDH1 R132H enzyme | O75874 | IDH1-R132H enzyme, NADPH consumption, diaphorase/resazurin fluorescence | Potency, µM (doses to about 76.6 µM), without a hit: at the highest dose activity change, negative = inhibition, actives largely listed as inhibitors | 0.093% of 390,000 active | AID 602179; also: potency is read from the fitted curve at half-maximal effect; % is scaled to controls: 0 for no effect and ±100 for the full control effect; nearly all actives have a fitted effect of over 65% in size
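IDH1-R132H (0.5 ug/mL) preincubated 30 min with compound, then NADPH (0.016 mM) and alpha-KG (2 mM) added; 80 min at RT, pH 7.5. Remaining NADPH coupled via diaphorase/resazurin to fluorescence (540/590 nm); concentration-response curves normalized to no-enzyme control.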
Giardia kill – Giardia lamblia killing; 0.15% of 340,000 active; activity change, % at 7.66 µM, hits read low; AID 540267; Giardia lamblia trophozoite viability; in the data active = activity change below about -80%; inconclusive = between about -30% and that limit;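 also: parasites exposed to compound for two days anaerobically before the ATP read; % is scaled to controls: 0 for no effect and ±100 for the full control effect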
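Trophozoite viability was measured as ATP-dependent luminescence, read 15-30 min after reagent addition. Before that, parasites at 100 cells/well were exposed to compounds for 48 h, anaerobically, at 37 deg C.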
Numbers without * were called inactive; ? = inconclusive; · = no result given; [ ] = dose if it differs, or a comment. Unless noted, calls follow the shape of the dose curve; as a rule, active = well fitted curve in the direction sought with a large enough effect; inconclusive = small, poorly fitted or top-dose-only effect, or another doubt; inactive = no such curve, though single readings can be large; an effect the other way counts as inactive or inconclusive.

SMILES | TrxR1 inh | IL2 activator | TrxR1 substrate | BRCA1 expr up | IDH1 R132H inh | Giardia kill
O=C(CCCCCBr)N1CCC(CC2CC(c3cccc(Br)c3)=NO2)(C(=O)NCC2CCCCC2)CC1 (configuration not stated) | 5%[57.1 µM] | -2 | 5%[57.1 µM] | -44% | 4% | 9
COc1ccc(C(=O)Cc2cc(OC)c(OC)cc2[N+](=O)[O-])cc1 | 3% | -2 | -1%[57.1 µM] | 11µM* | -9% | -18
COc1ccc(C(C)=O)cc1COC(=O)c1ccc(C)c(S(=O)(=O)N2CCOCC2)c1 | 35µM* | -4 | -2% | -31% | 3% | -7
COc1ccc(NC(=O)c2c(NCc3ccc(C)o3)sc3c2CCC(C)C3)c(OC)c1 (configuration not stated) | -7%[57.1 µM] | · | -1%[57.1 µM] | · | -11% | ·
Cc1ccc(N2C(=O)[C@@H]3[C@H](C2=O)C2c4ccccc4C=CN2[C@@H]3C(=O)c2ccco2)cc1 (some centres not stated) | ? | -1 | -19% | -29% | 0% | 7
CCN(CC)C(=S)SCC(=O)c1c(C)[nH]c2ccccc12 | 0% | 0 | -8% | 5% | 15% | 4
O=C(Cc1cccs1)Nc1ccc(-c2nc3ccccc3[nH]2)cc1 | 13% | 0 | 31% | 5.6µM* | 1% | -1
CCn1nc([N+](=O)[O-])c(C(C#N)c2nc3cc(C(F)(F)F)ccc3s2)c(Cl)c1=O (configuration not stated) | 32µM* | -3 | -9% | -41% | 3% | -14
CNc1c(Br)cc(/C=C2\C=C(C(O)c3cc(Br)c(NC)c(Br)c3)c3ccccc32)cc1Br (configuration not stated) | 38%[0.0914 µM] | · | 0% | -16% | · | ·
COc1ccc(OC)c(C2=NOC(C(=O)NCc3ccco3)C2)c1 (configuration not stated) | 28µM* | 0 | 4% | -67% | 4% | 13
Cc1ccc(Cn2c(=O)n(-c3cc(C)cc(C)c3)c(=O)c3oc4ccccc4c32)cc1 | 34% | · | 14% | · | -3% | ·
Cc1ccc(C(=O)N2CCc3cc(CNS(=O)(=O)c4ccc(Cl)s4)ccc32)cc1 | 18%[57.1 µM] | · | -1%[57.1 µM] | · | 17% | ·
O=C1C2C(C(=O)N1/N=C/c1ccc(N3CCCCC3)o1)C1C=CC2C12CC2 (configuration not stated) | 25µM* | -1 | -3% | 8% | -1% | 8
Cc1nc2ccc(NC(=O)Cc3ccsc3)cc2s1 | 7%[57.1 µM] | 1 | 10%[57.1 µM] | 11µM* | 0% | -2
O=C(NC1CCCC(C(F)(F)F)C1)c1ccc([N+](=O)[O-])o1 (configuration not stated) | -27% | 1 | -3% | -109% | 13% | -91*
O=C(NCCc1ccccc1)c1ccc(-c2ccccc2C(F)(F)F)o1 | -31% | -1 | 8% | 11% | -7%[38.3 µM] | 1
O=C(Cc1cnn(-c2ccccc2)c1)c1ccc(O)c(O)c1O | -13% | 0 | -14% | 5.6µM* | -2% | -7
Cc1cccc(C)c1Nc1nc2ccccc2nc1NS(=O)(=O)c1ccccc1 | ? | · | -8% | 1% | 11% | ·
Cc1nc2c(-c3ccc(F)cc3)c(C)nn2c(C)c1CCC(=O)NCc1cccc(Cl)c1 | 28% | · | 10% | 0% | -4% | ·
COc1ccc(-c2nc3ccccc3nc2-c2ccccc2)cc1 | 12%[57.1 µM] | 2 | 15%[57.1 µM] | 0% | -1% | 1
O=C(COc1ccc(Cl)cc1Cl)Nc1ccc(Cl)cn1 | -7% | -1 | 5% | 11µM* | -4% | ?
C=CCNc1ncnc2c1cnn2-c1cccc(C)c1 | 26% | -4 | 14% | 2.2µM* | 8% | -4
O=C(N/N=C/c1cccc([N+](=O)[O-])c1)c1cccs1 | -10% | 2 | -4% | 13µM* | 5% | 3
CN(Cc1nc(-c2ccc(Cl)cc2)no1)S(=O)(=O)c1ccccc1 | 11% | · | 2% | · | · | ·
CC(C)c1ccc(CN(C(=O)c2ccco2)C2CCS(=O)(=O)C2)cc1 (configuration not stated) | 12%[57.1 µM] | 0 | 1%[57.1 µM] | -21% | 10% | -3
N=C(N)SCc1ccccn1 | -7% | -7 | 1% | -19% | 3% | 2
Cc1c(NC(=O)c2ccc(Br)o2)cccc1C(=O)O | -7% | 0 | 6%[57.1 µM] | 3.5µM* | 6% | -11
